Bioassay records as filed in PubChem BioAssay.
This is a sample that favours compounds with a hit; in the whole collection about 2.1% have one here.
Abeta yeast res: compounds reversing amyloid beta toxicity in yeast | hit rate 0.063% among 410,000 | Potency, µM (top dose mostly 46.1 µM), hits mostly activators | yeast expressing A-beta42, growth rescue, OD600, 48 h; response scale: 0% DMSO, 100% iron-clioquinol control; further: nearly all actives have a fitted effect of over 55% in size
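Yeast A-beta toxicity model in growth medium with pinned compounds, 48 h at 30 C; growth read as absorbance at 600 nm. Normalized to FeCl3/clioquinol equimolar mix (positive) and DMSO (negative).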
TDP-43 yeast inh: rescues yeast growth from TDP-43 toxicity. TDP-43 expressing yeast growth rescue, BacTiter-Glo, 24 h. Potency, µM (top dose mostly 46.1 µM), most hits filed as activators. hit rate 1.8% among 410,000. AID 652104; further: nearly all actives have a fitted effect of over 50% in size
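In this qHTS, compounds that restore growth of yeast expressing TDP-43 appear as activators. Cells (OD600=0.02, galactose medium, raffinose-pregrown) are incubated with compound 24 hr at 30 deg C and growth is quantified by BacTiter-Glo.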
FUS suppressor: suppressors of FUS proteinopathy in yeast; S. cerevisiae FUS-expressing, growth rescue, OD600, 24 h; Potency, µM (top dose mostly 76.6 µM), most hits filed as activators; hit rate 0.24% among 390,000; further: nearly all actives have a fitted effect of over 55% in size
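Read-out: OD at 600 nm after 24hr at 30C, reporting rescue of FUS-induced yeast toxicity. Cells at OD 0.005 in galactose (2%) minimal medium; compounds tested in a dilution series; CP55940 titration from 92uM final as control.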
aSyn yeast inh: inhibitors of alpha-synuclein toxicity in yeast; Potency, µM (top dose mostly 46.1 µM), usual class: activators; Yeast expressing alpha-synuclein, growth rescue, BacTiter-Glo, 24 h; hit rate 0.14% among 370,000; further: nearly all actives have a fitted effect of over 65% in size
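Screening used galactose-induced yeast with toxic alpha-synuclein levels, exposed to compound for 24 hr at 30 deg C. Cell growth, read with BacTiter-Glo luminescence, gave the measured signal.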
Hits are given with their value; - = inactive; ? = inconclusive; . = no result given; [ ] = another dose, or the depositor's remark. The call rests on the fitted dose curve; in most records, active means well fitted curve in the direction sought with a large enough effect; inconclusive means small, poorly fitted or top-dose-only effect, or another doubt; inactive means no such curve, though single readings can be large; an effect the other way counts as inactive or inconclusive.

SMILES	Abeta yeast res	TDP-43 yeast inh	FUS suppressor	aSyn yeast inh
O=C(O)COc1ccc(S(=O)(=O)c2ccc(OCC(=O)O)cc2)cc1	-	-	-	.
CC(=O)c1ccc(Sc2nnnn2-c2ccccc2)c([N+](=O)[O-])c1	-	20µM	-	-
O=C(NNc1nc2c(F)cccc2s1)c1ccc(F)cc1	-	10µM	-	-
Cc1ccc(N(CC(=O)N2CCN(c3ccc(Cl)cc3)CC2)S(=O)(=O)c2c(C)nn(C)c2C)cc1	-	-	-	.
CSCCC(C(=O)Nc1c(C)cccc1C)n1c(-c2ccc(-c3ccccc3)cc2)nc2ccccc21 (stereo unspecified)	-	-	-	-
CCOC(=O)C1=CCN(S(=O)(=O)c2ccccc2Br)C1c1ccc(Br)cc1 (stereo unspecified)	-	-	-	-
Clc1ccc(CNc2ncnc3onc(-c4ccc(Cl)cc4)c23)cc1	-	13µM	?	.
Cc1nc(Cl)cc(CS(=O)(=O)c2ccc(Cl)cc2)n1	-	-	-	-
CCOC(=O)C(/C=C(\C#N)C(=O)OCC)=C(/N)N1CCN(c2ccc(OC)cc2)CC1	-	-	-	-
Cc1ccc(Sc2c([N+](=O)[O-])ncn2C)cc1	-	10µM	-	-
COc1ccc(C2CC(=O)N(c3ccccc3)C3=C2C(=O)CCC3)cc1 (stereo unspecified)	-	-	-	-
c1ccc(-c2cccc(CNc3nc(-c4ccccn4)nnc3-c3ccccc3)c2)cc1	.	.	32µM	.
COc1ccc(C(=O)c2oc3ccc(OC)cc3c2N)cc1	-	11.2µM	-	-
O=C(Nc1cccnc1Cl)C1CCCN(c2ncnc3c2nc2n3CCCCC2)C1 (stereo unspecified)	-	-	-	-
Cc1nc(Nc2cccc(Cl)c2)c2oc3ccccc3c2n1	-	16µM	-	-
CCCCCCCCN1C(=O)[C@H](CC(=O)NCCCN2CCCC2=O)C[C@@]2(C(=O)OC)CC(C)(C)CC=C12	-	35µM	?	-
Brc1ccc2nc(-c3ccco3)c(Cc3ccsc3)n2c1	-	3.2µM	-	-
COc1ccccc1-c1cc2c(c3c1ccn3C)C1CCC2O1 (stereo unspecified)	-	?	-	-
O=C(CCCn1c(=O)c2cccn2c2ccccc21)NCCc1ccc(Cl)cc1	?	25µM	-	.
CC1=C(C(=O)OC(C)C)C(c2ccc(O)cc2)NC(=O)N1 (stereo unspecified)	-	-	-	-
CCC1=Nc2cc(C(=O)O)ccc2Sc2ccc(Cl)cc21	-	14µM	-	-
COc1cc(CNn2c(C)n[nH]c2=S)cc(Br)c1OCc1ccc(F)cc1	-	35µM	-	-
Cc1nnc(SCC(=O)Nc2cc(-c3cc(C)c(C)cc3C)nn2-c2ccccc2)s1	-	?	25.1µM	-
N#CC(CC(=O)c1ccc(F)cc1)c1ccc2c(c1)OCO2 (stereo unspecified)	-	11µM	-	-
Cc1cccc(N2CCN(S(=O)(=O)c3cccc4nonc34)CC2)c1C	-	28µM	.	-
SMILES	Abeta yeast res	TDP-43 yeast inh	FUS suppressor	aSyn yeast inh
CCSC(=O)N1c2ccc(OC)cc2C=CC1C#N (stereo unspecified)	-	22µM	.	-
Cc1ccc(C)c(NC(=O)CCNS(=O)(=O)c2ccc3c(c2)CCCC(=O)N3)c1	-	-	-	-
Cc1nc(NC(=O)c2ccc3c(c2)OCO3)ccc1Br	-	-[0.397 µM]	-	-
CC(=O)O/N=C(/C)c1ncc(C(F)(F)F)cc1N1CCOCC1	-	-	-	-
FC(F)(F)c1ccc(-c2noc(-c3ccccc3Br)n2)cc1	-	-	-	.
CCN1C(=O)S/C(=C/c2cn(C)c3ccccc23)C1=O	-	-	-	-
Oc1ccc(CNc2ccccc2Br)c2cccnc12	.	.	17.8µM	.
O=C(Oc1c(Cl)cc(Cl)c2ccccc12)N1CCCC1	-	13µM	-	-
CCc1ccc2nc(N(Cc3cccnc3)C(=O)c3ccc(C#N)cc3)sc2c1	-	1.8µM	-	.
CCSC1=NCCN1C(=O)Cc1ccc(-c2ccccc2)cc1	-	14µM	-	-
CC(C)c1ccccc1OCCNC(=O)c1cccnc1	-	-[0.397 µM]	-	-
Cc1cc(C)c(S(=O)(=O)c2ccccc2)c(OC(=O)c2cc(F)c(F)cc2Cl)n1	-	-	-	-
CC1(Cc2ccccc2OC(F)(F)F)C(=O)Nc2ccc(OC(F)(F)F)cc21 (stereo unspecified)	-	-	-	-
COc1ccccc1NC(=O)COc1ccc(C(=O)OCC(=O)N2CCCC2=O)cc1OC	-	-	-	-
Oc1ccc(Oc2ncc(Cl)cc2Cl)cc1	-	8.9µM	.	-
Cc1ccc2nc(/C(C#N)=C/c3ccc(-c4cccc(Cl)c4)o3)[nH]c2c1	-	2µM	-	.
O=C(c1ccco1)N1N=C(c2cccs2)CC1c1ccccc1O (stereo unspecified)	-	-	.	-
CO[C@H]([C@H](C)/C=C/N(C)C=O)[C@@H](C)C(=O)CC[C@H](C)[C@H](O)[C@H](C)[C@H]1OC(=O)/C=C/C(C)=C/C[C@H](O)C[C@@H]2C=CC[C@@H](C[C@H](OC)[C@@H](C)[C@@H](OC)C[C@@H](OC)[C@@H]1C)O2	.	.	14µM	.
CC(=O)NC(C)(c1ccccc1)c1nc(-c2ccc(F)c(Cl)c2)cs1 (stereo unspecified)	-	11µM	-	-
CCn1ccc2cc(S(=O)(=O)N3CCC(C(=O)NCCc4ccccc4)CC3)ccc21	-	-	?	.
CCOC(=O)c1c(CN2CCOCC2)n(-c2ccccc2)c2cc(Br)c(OC)cc12	-	16µM	-	-
Cc1nc2ccccc2nc1OCc1cccc(Cl)c1	-	13µM	-	-
CC1(Cc2ccccc2OC(F)(F)F)C(=O)Nc2ccc(-c3ccsc3)cc21 (stereo unspecified)	-	20µM	-	-
COc1ccc2nc3oc(C(=O)N4CC(C)CC(C)C4)cc3cc2c1 (stereo unspecified)	-	13µM	-	-
COc1ccccc1OCC(O)CN1CCN(CC(=O)Nc2c(C)cccc2C)CC1 (stereo unspecified)	-	-	-	-
SMILES	Abeta yeast res	TDP-43 yeast inh	FUS suppressor	aSyn yeast inh
COc1ccc(OC)c(/C=C/C(=O)N2CCN(S(=O)(=O)c3ccc(C)cc3C)CC2)c1	-	-	.	-
CCOC(=O)c1cnc2ccc(OCC)cc2c1NCCc1ccc(OC)c(OC)c1	-	-	-	.
CCOc1ccc(-n2c(C)c(C(=O)OC)c3cc(O)ccc32)cc1	-	-	-	-
Nc1cc(Cl)ccc1CN1C(=O)c2ccccc2C1=O	-	-	-	-
Cc1ccc(S(=O)(=O)NN(Cc2ccccc2)Cc2ccccc2)cc1	-	-	-	-
Cc1cc(NC(=O)c2ccc(Cl)cc2Cl)n(-c2ccccc2)n1	-	20µM	-	-
Cc1ccc(S(=O)(=O)NN2C(=O)/C(=C/c3ccccn3)SC2=S)cc1	-	-	?	-
COC(=O)[C@@]12C[C@@H](CC(=O)NCc3cccc4ccccc34)C(=O)N(Cc3cccc4ccccc34)C1=CCC(C)(C)C2	-	-	-	-
CCC(C)C(CO)NCCCn1ccc(NC(=O)OCc2ccccc2)nc1=O (stereo unspecified)	-	-	-	-
Cc1ccc(NC(=O)C2=CCN(S(=O)(=O)c3ccc(F)cc3)CC2)c(C)c1	-	-	-	-
COCc1cc(C)nc2sc(C(=O)N3CCCCC3)c(N)c12	-	-	-	-
COc1ccccc1NC1=C(Cl)C(=O)OC1OC(=O)c1ccco1 (stereo unspecified)	-	-	-	-
COc1cc(C(O)c2nc(-c3cccc(C#N)c3)cs2)ccc1F (stereo unspecified)	-	10µM	-	?
Cc1cc(NC(=O)CCNS(=O)(=O)c2ccc3c(c2)oc(=O)n3C)ccc1Br	-	-	-	.
CCOc1ccc(C(=O)CCC(=O)NCC(=O)Nc2ccc(F)c(F)c2F)cc1	-	-	-	28µM
CCn1cc2nc(SCC(=O)Nc3cc(OC)cc(OC)c3)n(Cc3ccc(Cl)cc3)c(=O)c2n1	-	-	22µM	.
S=C(NCc1ccco1)N/N=C/c1ccc(Cl)cc1	-	22µM	.	-
